Source: the supplement of paper PMC7057948, “A genome-wide approach for identification and characterisation of metabolite-inducible systems” (Nature Communications, 2020)

tested on: BenM/P_H16_RS09790 benzoate biosensor (pEH148); assay: relative induction of RFP reporter vs primary effector (background-corrected); higher = stronger activation of the biosensor; settings: inducer concentration 5 mM; 6 h; Cupriavidus necator H16; minimal medium + 0.4% gluconate
Protocol: (§1)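 C. necator H16 strains, each carrying one of 21 transcription factor/inducible promoter–mRFP biosensor plasmids, were grown in minimal medium in 96-well plates (robotic platform). Each was exposed to 46 structurally or metabolically related compounds at 5 mM at 30 °C. OD-normalised RFP fluorescence was read 6 h later and expressed as relative induction (%) = 100 × (FL compound − FL uninduced)/(FL primary inducer − FL uninduced); mean of n=4.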
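Note: RFP excited at 585 nm with emission read at 620 nm, culture medium blanks subtracted from fluorescence and absorbance prior to normalisation.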

Row | Structure (SMILES) | relative induction of RFP reporter [%]
1 | O=CC(=O)O [glyoxylate] | -0.0259
2 | CCC(=O)O [propanoate] | -0.0373
3 | O=C(O)/C=C/C(=O)O [fumarate] | 0.214
4 | O=C(O)C[C@H](O)C(=O)O [L-malate] | -0.00804
5 | O=C(O)/C=C\C=C/C(=O)O [cis,cis-muconate] | -0.00774
6 | O=C(O)c1cccnc1 [nicotinate] | 1.95
7 | Oc1ccccc1O [catechol] | 9.72
8 | O=C(O)[C@@H](O)[C@@H](O)[C@H](O)[C@@H](O)C(=O)O [glucarate] | 0.00581
9 | O=C(O)c1ccc(O)cc1 [4-hydroxybenzoate] | -0.00462
10 | O=C(O)C(O)c1ccccc1 (stereo unspecified) [mandelic acid] | 0.175
11 | O=c1cc[nH]c(=O)[nH]1 [uracil] | -0.0102
12 | O=C(O)C(O)C(=O)O [tartronic acid] | 0.0119

tested on: FdsR/P_H16_RS03165 formate biosensor (pEH134); assay: as above; settings: inducer concentration 5 mM; 6 h; Cupriavidus necator H16; minimal medium + 0.4% gluconate
Protocol: as §1

Row | Structure (SMILES) | relative induction of RFP reporter [%]
13 | O=CC(=O)O [glyoxylate] | -3.09
14 | CCC(=O)O [propanoate] | -1.16
15 | O=C(O)/C=C/C(=O)O [fumarate] | 12.2
16 | O=C(O)C[C@H](O)C(=O)O [L-malate] | 15.3
17 | O=C(O)/C=C\C=C/C(=O)O [cis,cis-muconate] | 0.498
18 | O=C(O)c1cccnc1 [nicotinate] | 113
19 | Oc1ccccc1O [catechol] | -2.57
20 | O=C(O)[C@@H](O)[C@@H](O)[C@H](O)[C@@H](O)C(=O)O [glucarate] | -1.03
21 | O=C(O)c1ccc(O)cc1 [4-hydroxybenzoate] | 1.94
22 | O=C(O)C(O)c1ccccc1 (stereo unspecified) [mandelic acid] | 1.81
23 | O=c1cc[nH]c(=O)[nH]1 [uracil] | 2.09
24 | O=C(O)C(O)C(=O)O [tartronic acid] | -1.37

tested on: GabR/P_H16_RS23655 GABA biosensor (pEH256); assay: as above; settings: inducer concentration 5 mM; 6 h; Cupriavidus necator H16; minimal medium + 0.4% gluconate
Protocol: as §1

Row | Structure (SMILES) | relative induction of RFP reporter [%]
25 | O=CC(=O)O [glyoxylate] | -0.762
26 | CCC(=O)O [propanoate] | -3.91
27 | O=C(O)/C=C/C(=O)O [fumarate] | -0.753
28 | O=C(O)C[C@H](O)C(=O)O [L-malate] | -2.18
29 | O=C(O)/C=C\C=C/C(=O)O [cis,cis-muconate] | -1.92
30 | O=C(O)c1cccnc1 [nicotinate] | -1.65
31 | Oc1ccccc1O [catechol] | 3.82
32 | O=C(O)[C@@H](O)[C@@H](O)[C@H](O)[C@@H](O)C(=O)O [glucarate] | 0.559
33 | O=C(O)c1ccc(O)cc1 [4-hydroxybenzoate] | -0.622
34 | O=C(O)C(O)c1ccccc1 (stereo unspecified) [mandelic acid] | 1.32
35 | O=c1cc[nH]c(=O)[nH]1 [uracil] | 0.468
36 | O=C(O)C(O)C(=O)O [tartronic acid] | -0.481
